Where a structure was tested more than once in an assay, its records may differ in their call. Activity calls are given as the source filed them. How the source made its calls: active means hit-call score of the fitted dose curve at least 0.9, where 1 is the maximum; inactive means score below 0.9.
Assay: ATG_GLI_CIS: Attagene CIS-FACTORIAL HepG2 Assay for human Zinc Finger Protein GLI1 (AID 2282945)
Details: HepG2, Attagene cis-factorial reporter mRNA, GLI element; actives raise or lower the signal
Protocol: ATG_CIS is a cell-based, multiplexed-readout assay that uses HepG2, a human liver cell line, with measurements taken at 24 hours after chemical dosing in a 24-well plate.ATG_GLI_CIS is one of 52 assay component(s) measured or calculated from the ATG_CIS assay. It is designed to make measurements of mRNA induction, a form of inducible reporter, as detected with fluorescence intensity signals by Reverse transcription polymerase chain reaction (RT-PCR) and Capillary electrophoresis technology.Data from the assay component ATG_GLI_CIS was analyzed into 1 assay endpoint. This assay endpoint, ATG_GLI_CIS, was analyzed with bidirectional fitting relative to DMSO as the negative control and baseline of activity. Using a type of inducible reporter, measures of mRNA for gain or loss-of-signal activity can be used to understand the reporter gene at the transcription factor-level as they relate to the gene GLI1. Furthermore, this assay endpoint can be referred to as a primary readout, because this assay has produced multiple assay endpoints where this one serves a reporter gene function. To generalize the intended target to other relatable targets, this assay endpoint is annotated to the dna binding intended target family, where the subfamily is zinc finger.
Human liver HepG2 cells are transiently transfected with multiple reporter transcription units (MRTUs) in 6-well plates using FuGene 6 reagent (Roche; 3 ml FuGene/1 mg DNA). The MRTU constructs are regulated by a cis-regulating element (promoter). […] A major difference between the CIS and TRANS system is that in CIS activities of endogenous TFs are measured, whereas the TRANS assay evaluates changes in activities of exogenous, chimeric NR-Gal4 proteins. […] At the end of 24 hour incubation, total RNA was isolated using TriZol reagent (Invitrogen). The isolated RNA is then reverse-transcribed using oligo(dT) primer and Mo-MLV reverse transcriptase (Invitrogen) with DNAse I (Ambion) treatment for 30 min. The one-tenth of the produced cDNA was amplified by PCR using Taq DNA polymerase (Invitrogen) and two reporter sequence-specific primers. The PCR products were fluorescently labeled by primer extension with 6-arboxyfluorescein (6-FAM) 5'-labeled reporter sequence-specific primer (2 min at 95 C, 20 s at 68 C and 10 min at 72 C) and these products were digested with 5U of HpaI (New England Biolabs) for 2h at 37 C. The fragments were purified using Qiaquick PCR columns (Qiagen), analyzed on an ABI 3130xL genetic analyzer (Applied Biosystems) with peak positions identified by using a set of X-rhodamine (ROX)-labeled MapMarker1000 molecular weight standards (BioVentures). The raw capillary electrophoresis data was processed using Attagraph software (Attagene).

SMILES	outcome	AC50
FC(F)(F)C(F)(F)C(F)(F)C(F)(F)I	inactive	–
CCCCC(CC)C(=O)O (stereo not given)	inactive	–
CCOC=C(C(=O)OCC)C(=O)OCC	inactive	–
CCOC(=O)CN[C@@H](C(=O)N1CC[C@H]1C(=O)NCc1ccc(/C(N)=N/O)cc1)C1CCCCC1	inactive	–
CC=O	inactive	–
Oc1c(Cl)ccc(Cl)c1Cl	inactive	–
O=P(O)(O)CCC(F)(F)C(F)(F)C(F)(F)C(F)(F)C(F)(F)C(F)(F)F	inactive	–
CN(Cc1cnc2nc(N)nc(N)c2n1)c1ccc(C(=O)N[C@@H](CCC(=O)O)C(=O)O)cc1	inactive	–
COC(O)c1ccccc1 (stereo not given)	inactive	–
O=CC(F)(F)C(F)(F)C(F)(F)C(F)F	inactive	–
COC(=O)C(F)(F)C(F)(F)C(F)(F)F	inactive	–
OCC(F)(F)C(F)(F)C(F)(F)C(F)(F)C(F)(F)C(F)(F)C(F)(F)C(F)(F)C(F)(F)C(F)(F)C(F)(F)F	inactive	–
CCC(=O)O	inactive	–
CCOCCOCC	inactive	–
O=C(F)C(F)(F)C(F)(F)C(F)(F)C(=O)F	inactive	–
c1ccc2c(c1)CCC2	inactive	–
Clc1ccc(Nc2nnc(Cc3ccncc3)c3ccccc23)cc1	inactive	–
Clc1ccc2c(Cl)ccnc2c1	inactive	–
NCc1cccc(CN)c1	inactive	–
FC(OC(F)(F)C(F)(F)C(F)(F)F)C(F)(F)F (stereo not given)	inactive	–

SMILES	outcome	AC50
C/C=C/C(=O)C1=C(C)CCCC1(C)C	–	69.7 µM (active)
COc1ccc(C#N)cc1	inactive	–
NC(=NCCCCCCN=C(N)/N=C(\N)Nc1ccc(Cl)cc1)/N=C(\N)Nc1ccc(Cl)cc1	inactive	–
CCCCCCCCCCCC[N+](C)(C)Cc1ccccc1	inactive	16.7 µM (active)
COc1ccccc1NC(=O)c1cc2ccccc2cc1O	–	60.7 µM (active)
O=C(O)c1cccc(C(=O)O)n1	inactive	–
FCOC(C(F)(F)F)C(F)(F)F	inactive	–
O=C1Cc2ccccc2N1c1c(Cl)cccc1Cl	inactive	–
C=CC(=O)OCCC(F)(F)C(F)(F)C(F)(F)C(F)(F)C(F)(F)C(F)(F)C(F)(F)C(F)(F)F	inactive	–
CS(=O)(=O)c1ccc([C@@H](CC2CCCC2)C(=O)Nc2cnccn2)cc1Cl	inactive	–
CC(O)COc1ccccc1 (stereo not given)	inactive	–
CCCCCc1ccc(O)cc1	inactive	–
O=C1OC(=O)C(F)(F)C1(F)F	inactive	–
Brc1ccc(Oc2ccc(Br)cc2Br)cc1	inactive	–
Brc1cc(Br)c(Oc2c(Br)cc(Br)c(Br)c2Br)cc1Br	inactive	–
CCCCCCCCCC=CCC1CC(=O)OC1=O (stereo not given)	inactive	–
CC1=CC(=O)c2ccccc2C1=O	inactive	–
Cc1cccc2c1ccc1ccccc12	inactive	–
CCCCCCCCCCCCCCCC(=O)OC	inactive	–

Reference: PubChem BioAssay (EPA / NIEHS)
